Source: PubChem BioAssay (National Center for Advancing Translational Sciences (NCATS))
SW480 rereplic: induces DNA re-replication in SW480 colon adenocarcinoma cells | SW480 DNA re-replication, Hoechst DNA content imaging, 48 h | Potency, µM (titrated, usually from 46.1 µM), hits mostly activators | 340,000 tested, 1.8% active; further: nearly all actives have a fitted effect of over 55% in size
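First, 250 cells per well were seeded. Next, compound or vehicle (23 nL) was pinned in, plates sat 48 hr at 37 C. Finally Hoechst was added for 40 min before fluorescence scanning.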
MCF10A rerep: induces DNA re-replication in MCF 10a normal breast cells; Potency, µM (titrated, usually from 46.1 µM), usual class: activators; MCF 10A DNA re-replication, Hoechst nuclear intensity, 48 h; 350,000 tested, 2.9% active; further: nearly all actives have a fitted effect of over 50% in size
KB-V1 MDR tox: KB-V1 MDR subline cytotoxicity. KB-V1 MDR cells viability, CellTiter-Glo, 72 h. Potency, µM (highest dose often 46.1 µM), hits mostly cytotoxic. 400,000 tested, 3.4% active; further: nearly all actives have a fitted effect of over 60% in size
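Luminescent ATP read-out (CellTiter-Glo, 10 min) measures survival of drug-selected KB-V1 MDR cells after 72 h, 37 degrees C compound exposure. Medium: phenol-red-free DMEM, 10% FBS. Values from fitted concentration-response curves.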
ELG1 DNA repair: ELG1-dependent DNA repair inhibition; HEK293T ELG1-luciferase reporter, luminescence, 16 h; DNA damage induced by 5-fluorouridine; Potency, µM (series often up to 46.1 µM), actives largely listed as inhibitors; 330,000 tested, 2.3% active; AID 504467; further: nearly all actives have a fitted effect of over 55% in size
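Quantitative HTS, concentration-response format. 2,000 cells/well co-treated with 5-fluorouridine and compound, 16 hr in 5% CO2 at 37 °C; ONE-Glo luminescence read after 30 min.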
KB-3-1 tox: KB-3-1 parental cell cytotoxicity; KB-3-1 viability, CellTiter-Glo ATP luminescence, 72 h; Potency, µM (titrated, usually from 46.1 µM), most hits filed as cytotoxic; 400,000 tested, 1.4% active; AID 1347075; further: nearly all actives have a fitted effect of over 60% in size
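KB-3-1 parental drug-naive adenocarcinoma cells in DMEM/10% FBS, incubated 72 h at 37 C with pin-transferred compounds across a concentration series. Viability by CellTiter-Glo luminescence; concentration-response curves fitted after normalization.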
Large screens that a line does not name were inactive. The list is not random: actives were taken first. Their share in the collection is about 8.1%. The call rests on the fitted dose curve; in most records, active means well fitted curve in the direction sought with a large enough effect; inconclusive means small, poorly fitted or top-dose-only effect, or another doubt; inactive means no such curve, though single readings can be large; an effect the other way counts as inactive or inconclusive.

O=C(NCc1ccc(Cl)cc1)c1ccc(-c2ccccc2C(F)(F)F)o1	MCF10A rerep 23µM
COc1cc([N+](=O)[O-])cc2sc(NC(=O)c3c(F)cccc3F)nc12	MCF10A rerep 0.73µM, ELG1 DNA repair inconclusive
O=C(CSc1ccc(-c2ccc(F)cc2)nn1)N1CCCCC1	ELG1 DNA repair inconclusive
CC(C)(C)OC(=O)N1CCC(c2c(C(=O)NC3CCCCC3)cnn2-c2cccc(F)c2)CC1	none (no result: SW480 rereplic, MCF10A rerep, ELG1 DNA repair)
Cc1[nH]n(-c2ccccc2)c(=O)c1/C=N/NC(=O)c1ccccc1F	SW480 rereplic 2.3µM, MCF10A rerep inconclusive, ELG1 DNA repair 2.3µM, KB-3-1 tox inconclusive
CC1(C(=O)NCCc2ccccc2)Cc2c(-c3ccc4c(c3)OCO4)ccnc2O1 (stereo not given)	none (no result: SW480 rereplic, MCF10A rerep, ELG1 DNA repair)
N#C/C(=C\c1c(Oc2ccccc2F)nc2ccccn2c1=O)C(=O)NC1CCS(=O)(=O)C1 (stereo not given)	SW480 rereplic inconclusive, MCF10A rerep 16µM
Nc1nc(C(=O)N2CCOCC2)nn1S(=O)(=O)c1ccc(Cl)cc1	none
COc1ccc(/C(C)=N\Nc2nc(-c3ccc(Cl)cc3)cc(C(F)(F)F)n2)cc1OC	ELG1 DNA repair 8.2µM
COc1ccc(C(=O)Nc2sc(C(=O)N(C)C)c(C)c2C#N)cc1[N+](=O)[O-]	SW480 rereplic inconclusive, KB-V1 MDR tox 18µM, KB-3-1 tox inconclusive
CCC1(c2ccc(Cl)cc2)NC(=O)N(CC(=O)NC2CCCC(C)C2C)C1=O (stereo not given)	SW480 rereplic 4.1µM
CCOC(=O)c1ccccc1NC(=O)c1cccc2c1C(=O)N(C1CCN(C(=O)OCC)CC1)C2	ELG1 DNA repair 18µM, KB-3-1 tox inconclusive
CCCCOc1cc(C)nc(NCc2ccccc2)n1	SW480 rereplic inconclusive, MCF10A rerep inconclusive, KB-V1 MDR tox inconclusive, KB-3-1 tox 10.3µM
CCCc1nc2ccccc2c(=O)n1/N=C/c1ccccc1O	SW480 rereplic inconclusive, MCF10A rerep inconclusive, KB-V1 MDR tox 16µM, ELG1 DNA repair inconclusive
O=C1N/C(=N\N=C\c2cccs2)SC1Cc1cccc(Cl)c1Cl (stereo not given)	SW480 rereplic 7.3µM, MCF10A rerep 1.5µM, KB-V1 MDR tox inconclusive, ELG1 DNA repair inconclusive, KB-3-1 tox 5.2µM
CN(C(=O)CN1C(=O)/C(=C/c2ccccc2F)SC1=S)C1CCS(=O)(=O)C1 (stereo not given)	none
CC1Cc2ccccc2N1C(=O)CSc1nnc(-c2cccc(Cl)c2)o1 (stereo not given)	none (no result: SW480 rereplic, MCF10A rerep, ELG1 DNA repair)
CCOC(=O)[C@H]1[C@H]2COc3ccc(OC)cc3[C@@H]2N2C(=O)c3ccccc3NC(=O)[C@@]12C	MCF10A rerep inconclusive
COC(=O)c1cc2c(n1S(=O)(=O)c1ccc(C)cc1)C(=O)C(=O)c1[nH]cc(C(=O)OCc3ccccc3)c1-2	SW480 rereplic inconclusive, KB-V1 MDR tox 7.3µM, KB-3-1 tox 3.3µM (no result: ELG1 DNA repair)
COc1ccc(-c2noc(CCC(=O)O)n2)cc1	ELG1 DNA repair inconclusive
NS(=O)(=O)c1ccc(NC(=O)c2ccc(S(=O)(=O)N3CCOCC3)o2)cc1	none
COc1cc(NC(=O)c2ccccc2OCc2ccccc2)cc(OC)c1OC	KB-V1 MDR tox inconclusive, ELG1 DNA repair 16.4µM
COc1cc2c(NC3CCN(C)CC3)nc(N3CCCCC3)nc2cc1OCCCN(C)C	KB-3-1 tox inconclusive (no result: SW480 rereplic, MCF10A rerep, ELG1 DNA repair)
Cc1cccc(C2=NN(c3ccccc3)[C@@H](C(=O)N3CCOC3=O)[C@@H]2c2ccc([N+](=O)[O-])cc2)c1	none
Cc1nc2ccccc2c(=O)n1/N=C/c1ccc(O)cc1O	none
COc1ccc(COC(=O)NC2CCN(S(=O)(=O)c3ccc(OC)cc3)CC2)cc1	KB-V1 MDR tox 7.3µM, ELG1 DNA repair inconclusive
Cc1ccc(C)c(S(=O)(=O)N2CCN(C(=O)c3sccc3C)CC2)c1	KB-V1 MDR tox 9.2µM
Cc1cc(NC(=O)CSc2nc3c([nH]c4ccccc43)c(=O)n2-c2ccccc2F)no1	ELG1 DNA repair 21µM
Cc1ccc2c(c1)C(c1ccccc1)N(C(=O)c1ccccc1[N+](=O)[O-])CC(=O)N2 (stereo not given)	ELG1 DNA repair 21µM
Cc1cc(=O)[nH]c(SCCOc2ccc3c(c2)CCC3)n1	SW480 rereplic 1.8µM, MCF10A rerep inconclusive (no result: ELG1 DNA repair)
Cc1ccc(Cc2c(C3CCCCC3)nc3c4ccccc4ccn23)cc1	none (no result: SW480 rereplic, MCF10A rerep, ELG1 DNA repair)
COC(=O)C1=Cc2cc(OC)cc([N+](=O)[O-])c2OC1N1CCOCC1 (stereo not given)	none
CCOC(=O)c1cc(C#N)c(Oc2ccccc2)nc1-c1ccccc1	KB-V1 MDR tox inconclusive
COc1ccc(CCNC(=O)C/C(C)=N/NC(=O)COc2ccc(C)cc2Br)cc1OC	none
COc1cc2c(cc1OC)CN(C(=O)c1ccc3nc[nH]c3c1)CC2	SW480 rereplic 5.8µM, MCF10A rerep 8.2µM, KB-3-1 tox inconclusive
Cc1cc(Cl)ccc1OCC(=O)N1CCCCC1	ELG1 DNA repair inconclusive
CCN(CC)C(=O)Cn1c(=O)n(CC2CCC(C(=O)NC)CC2)c(=O)c2sccc21 (stereo not given)	none (no result: SW480 rereplic, MCF10A rerep, ELG1 DNA repair)
CCOCCn1c(CN2CCN(C)CC2)nc2c1c(=O)n(C)c(=O)n2C	none
O=C(N/N=C/c1ccc(N2CCOCC2)cc1)c1cccs1	SW480 rereplic 6.51µM, ELG1 DNA repair inconclusive
CC(=O)Nc1ccc(C(=O)COC(=O)c2cc(C)oc2C)c(F)c1	KB-V1 MDR tox inconclusive
COCCCNC(=O)c1cc2c(=O)n3cccc(C)c3nc2n(C(C)C)c1=N	SW480 rereplic 2.8µM, MCF10A rerep inconclusive
O=S(=O)(c1ccc(NC(=S)N2CCN(c3ccccc3F)CC2)cc1)N1CCOCC1	KB-V1 MDR tox inconclusive, ELG1 DNA repair 23.1µM
O=C(NCc1cccnc1)c1cc(Sc2cccc(Cl)c2)nc2ccccc12	MCF10A rerep inconclusive, KB-V1 MDR tox 16µM, ELG1 DNA repair inconclusive, KB-3-1 tox inconclusive
COc1cccc(Nc2ncccc2C(=O)Nc2ccccc2)c1	SW480 rereplic inconclusive, MCF10A rerep 23.1µM, ELG1 DNA repair inconclusive
O=C(CN1C(=O)CCc2cc(S(=O)(=O)N3CCOCC3)ccc21)Nc1cccc(Cl)c1	none (no result: SW480 rereplic, MCF10A rerep, ELG1 DNA repair)
CC(C)OC(=O)c1nnn(-c2nonc2N)c1CN1CCc2ccccc2C1	KB-V1 MDR tox 6.5µM
Cc1ccc(Oc2ccccc2NC(=O)C2=COCCO2)cc1	none
CCCC(=O)Nc1nc2ccc(OC)cc2s1	ELG1 DNA repair inconclusive
CC1CN(CC(O)COC(c2ccccc2)c2ccccc2)CC(C)O1 (stereo not given)	SW480 rereplic inconclusive, MCF10A rerep inconclusive, KB-V1 MDR tox 21µM
Cc1cc(Nc2ccccc2)nc(NCc2ccccc2)n1	SW480 rereplic inconclusive, MCF10A rerep 16µM, KB-V1 MDR tox 10µM, ELG1 DNA repair 4.6µM, KB-3-1 tox 21µM
COc1ccccc1C(=O)N1CCCC(c2nc(-c3cc(OC)c(OC)c(OC)c3)no2)C1 (stereo not given)	KB-V1 MDR tox 4.6µM, ELG1 DNA repair 7.3µM
